Potency and outcome data for 10 molecules are collected here from PubChem BioAssay (Tox21).

A short description of assay [1]: qHTS assay to identify small molecule agonists of the peroxisome proliferator-activated receptor delta (PPARd) signaling pathway - cell viability counter screen (AID 743211). Note: nearly all actives have a fitted effect of over 55% in size. The procedure, abridged: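 Luminescent ATP viability assay (CellTiter-Glo, 30 min RT) in UAS-bla HEK293H cells carrying the PPAR delta reporter construct, 3000 cells/well, after a 17 h compound treatment at 37 C.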

Assay [2] can be described thus: qHTS assay to identify small molecule antagonists of the peroxisome proliferator-activated receptor delta (PPARd) signaling pathway - cell viability counter screen (AID 743213). Note: nearly all actives have a fitted effect of over 50% in size. The procedure, abridged:
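CellTiter-Glo was added to PPARd-bla HEK293H wells following 17 h compound treatment in the presence of 300 nM L165041. Luminescence was recorded after 30 min at room temperature.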

Assay [3] can be described thus: qHTS assay to identify small molecule agonists of the farnesoid-X-receptor (FXR) signaling pathway - cell viability counter screen (AID 743218). Note: nearly all actives have a fitted effect of over 45% in size. The procedure, abridged: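 Same-well cytotoxicity check on FXR-UAS-bla HEK 293T cells: 5 h attachment, 16 h compound at 37 C, CellTiter-Glo luminescence read at room temperature after 30 min.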
Assay [4] in a line: qHTS assay to identify small molecule antagonists of the farnesoid-X-receptor (FXR) signaling pathway - cell viability counter screen (AID 743221; active = well fitted cell-killing curve with a large enough effect in the repeat runs, not every such curve was filed as active; note: nearly all actives have a fitted effect of over 50% in size). A digest of the protocol:
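In GeneBLAzer FXR-UAS-bla HEK 293T cells stimulated with 50 uM chenodeoxycholic acid (final), compounds acted for 16 h at 37 C. Viability was assessed afterwards by CellTiter-Glo luminescence.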

The nature of assay [5]: qHTS assay to identify small molecule agonists of the vitamin D receptor (VDR) signaling pathway - cell viability counter screen (AID 743224). Note: series mostly up to about 63 µM; nearly all actives have a fitted effect of over 50% in size. A digest of the protocol:
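Counter screen for cytotoxicity: VDR-bla cells at 2,000 cells/well, 16 h compound exposure, then CellTiter-Glo luminescence after the beta-lactamase measurement.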

Assay [6] is described as follows: qHTS assay to identify small molecule antagonists of the vitamin D receptor (VDR) signaling pathway - cell viability counter screen (AID 743225). Note: nearly all actives have a fitted effect of over 50% in size. A digest of the protocol:
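Luminescent cell viability (CellTiter-Glo) in VDR-bla HEK 293T cells after 16 h compound exposure at 37C in the presence of 3 nM final 1-alpha,25-dihydroxy vitamin D3.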

Assay [7] is described as follows: qHTS assay to identify small molecule agonists of the NFkB signaling pathway - cell viability counter screen (AID 1159515; calls by dose curve; note: series mostly up to about 61 µM; nearly all actives have a fitted effect of over 55% in size). A digest of the protocol: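 Counter screen run alongside the NFkB-bla agonist assay: ME-180 reporter cells exposed to compounds for 5 hr, then lysed with CellTiter-Glo in the same wells. Luminescence, read after 30 min, reflects viable cells.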

Assay [8] can be described thus: qHTS assay to identify small molecule agonists of the endoplasmic reticulum stress response signaling pathway (AID 1159516; active = well fitted activation curve with a large enough effect in the signal ratio in the repeat runs, not every such curve was filed as active; the % refers to the signal ratio). A digest of the protocol: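 For this screen, HeLa cells stably carrying beta-lactamase under the ER stress response element received test compounds, positive controls or DMSO for 5 hr at 37 C; B/G FRET substrate was then added and dual-wavelength emission recorded.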

The nature of assay [9]: qHTS assay to identify small molecule antagonists of the retinoid-related orphan receptor gamma (ROR-gamma) signaling pathway - cell viability counter screen (AID 1159520). Note: nearly all actives have a fitted effect of over 50% in size. A digest of the protocol:
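Tet-on ROR gamma CHO cells (1,000/well) were plated 4 hr, given compounds in DMSO for 2 hr at 37 C, then induced with 1 uM final doxycycline for 16 hr. Viability was read as ATP by CellTiter-Glo luminescence after 30 min.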

Assay [10] has as its target Nuclear receptor ROR-gamma (Homo sapiens) (UniProt P51449). Nature of the assay: qHTS assay to identify small molecule antagonists of the retinoid-related orphan receptor gamma (ROR-gamma) signaling pathway (AID 1159521; note: nearly all actives have a fitted effect of over 50% in size; note: potency is the fitted concentration of half-maximal effect). The procedure, abridged: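 CHO cells expressing RORγ under a TET-on promoter, luciferase under RORE control. Dox 1 uM final, 16 h; compounds added 2 h prior. Luminescence decrease measured.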

Assay [11] can be described thus: qHTS assay to identify small molecule agonists of the AP-1 signaling pathway - cell viability counter screen (AID 1159525; calls by dose curve; note: nearly all actives have a fitted effect of over 55% in size). The procedure, abridged:
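Each titration point was normalised to DMSO and tetra n-octyl ammonium bromide controls. The read was Cell Titer Glo luminescence after 30 min at RT, following 5 h compound exposure of ME-180 AP-1-bla cells at 37 °C.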

A short description of assay [12]: qHTS assay to identify small molecule agonists of the AP-1 signaling pathway (AID 1159526; calls by dose curve).
The target of assay [13] is Bile acid receptor (Homo sapiens) (UniProt Q96RI1). The experiment in a line: qHTS assay to identify small molecule antagonists of the farnesoid-X-receptor (FXR) signaling pathway (AID 743217; active = well fitted inhibition curve with a large enough effect in the signal ratio in the repeat runs, not every such curve was filed as active; the % refers to the signal ratio). A digest of the protocol: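 Quantitative HTS, beta-lactamase reporter format: FXR-UAS-bla HEK 293T cells co-treated 16 h at 37 °C with compounds and 50 uM final chenodeoxycholic acid, then read by B/G FRET fluorescence.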
Chain of Bile acid receptor (Homo sapiens) (Q96RI1 whole entry, looked up): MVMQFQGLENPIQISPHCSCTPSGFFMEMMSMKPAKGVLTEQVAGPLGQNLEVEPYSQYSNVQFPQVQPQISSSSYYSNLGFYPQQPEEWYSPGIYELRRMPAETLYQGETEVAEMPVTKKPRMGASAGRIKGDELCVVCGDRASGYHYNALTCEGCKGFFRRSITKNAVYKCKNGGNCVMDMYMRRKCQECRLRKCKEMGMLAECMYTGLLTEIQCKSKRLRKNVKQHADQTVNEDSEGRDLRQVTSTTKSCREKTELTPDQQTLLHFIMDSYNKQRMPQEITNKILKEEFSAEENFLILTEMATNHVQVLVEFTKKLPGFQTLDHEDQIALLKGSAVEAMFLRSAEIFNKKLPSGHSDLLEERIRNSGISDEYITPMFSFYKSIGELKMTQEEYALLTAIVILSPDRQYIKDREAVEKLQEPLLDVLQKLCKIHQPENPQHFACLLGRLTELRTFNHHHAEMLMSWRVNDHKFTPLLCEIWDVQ

Assay [14] shares this target. Nature of the assay: qHTS assay to identify small molecule agonists of the farnesoid-X-receptor (FXR) signaling pathway (AID 743220; active = well fitted activation curve with a large enough effect in the signal ratio in the repeat runs, not every such curve was filed as active; the % refers to the signal ratio). The procedure, abridged:
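FXR-UAS-bla HEK 293T cells carrying a UAS-driven beta-lactamase reporter were plated for 5 h at 37C/5% CO2, then exposed to DMSO-dissolved Tox21 10K compounds for 16 h at 37C. A LiveBLAzer B/G FRET substrate was loaded for 2 h at room temperature before fluorescence reading.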

The target in assay [15] is Vitamin D3 receptor (Homo sapiens) (UniProt P11473). The experiment in a line: qHTS assay to identify small molecule agonists of the vitamin D receptor (VDR) signaling pathway (AID 743222; calls by dose curve). A digest of the protocol: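 Using LiveBLAzer B/G FRET detection, agonism was scored in VDR-bla cells exposed overnight (16 h, 37C) to DMSO-dissolved compounds; substrate incubation was 2 h at room temperature.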
Chain of Vitamin D3 receptor (Homo sapiens) (P11473 whole entry, looked up): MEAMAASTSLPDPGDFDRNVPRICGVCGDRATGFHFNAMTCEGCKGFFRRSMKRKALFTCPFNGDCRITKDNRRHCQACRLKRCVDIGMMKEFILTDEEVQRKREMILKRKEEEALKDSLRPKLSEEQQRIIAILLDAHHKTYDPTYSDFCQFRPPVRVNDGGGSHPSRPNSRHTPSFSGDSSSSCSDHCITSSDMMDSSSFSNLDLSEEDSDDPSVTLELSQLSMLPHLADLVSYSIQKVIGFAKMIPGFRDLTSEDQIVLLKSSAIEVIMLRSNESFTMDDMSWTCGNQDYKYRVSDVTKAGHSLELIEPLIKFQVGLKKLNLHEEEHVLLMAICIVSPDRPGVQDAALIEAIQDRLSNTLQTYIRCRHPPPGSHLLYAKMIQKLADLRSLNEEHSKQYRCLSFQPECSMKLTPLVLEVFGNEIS

Assay [16] concerns the target Retinoic acid receptor RXR-alpha (Homo sapiens) (UniProt P19793). Nature of the assay: qHTS assay to identify small molecule agonists of the RXR signaling pathway (AID 1159527; calls by dose curve; note: nearly all actives have a fitted effect of over 35% in size). A digest of the protocol:
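Beta-lactamase reporter assay, agonist format. Engineered HEK 293T line, charcoal-stripped FBS at 2%, overnight (16 hr) exposure, fluorescence at 460 and 530 nm after 405 nm excitation.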

For assay [17], the target named is Peroxisome proliferator-activated receptor delta (Homo sapiens) (UniProt Q03181). The experiment in a line: qHTS assay to identify small molecule agonists of the peroxisome proliferator-activated receptor delta (PPARd) signaling pathway (AID 743212; calls by dose curve). A digest of the protocol: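 Cells expressing a UAS-driven beta-lactamase reporter (PPARd-bla HEK293H) were given test compounds after a 5 h settle and kept at 37 C. Reporter activity was then measured as FRET fluorescence using LiveBLAzer B/G substrate.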
Chain of Peroxisome proliferator-activated receptor delta (Homo sapiens) (Q03181 whole entry, looked up): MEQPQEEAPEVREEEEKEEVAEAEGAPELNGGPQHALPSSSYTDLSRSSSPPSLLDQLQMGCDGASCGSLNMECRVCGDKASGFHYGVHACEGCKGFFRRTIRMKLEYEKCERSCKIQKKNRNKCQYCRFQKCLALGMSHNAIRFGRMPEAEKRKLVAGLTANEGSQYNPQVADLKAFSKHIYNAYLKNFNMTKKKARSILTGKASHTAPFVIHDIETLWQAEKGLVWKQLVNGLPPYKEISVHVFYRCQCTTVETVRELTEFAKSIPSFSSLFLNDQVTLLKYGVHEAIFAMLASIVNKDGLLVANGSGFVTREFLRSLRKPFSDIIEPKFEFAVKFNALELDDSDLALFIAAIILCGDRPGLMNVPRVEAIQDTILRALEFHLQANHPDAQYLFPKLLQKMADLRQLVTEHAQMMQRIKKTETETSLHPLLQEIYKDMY

For assay [18] the target is unchanged. Nature of the assay: qHTS assay to identify small molecule antagonists of the peroxisome proliferator-activated receptor delta (PPARd) signaling pathway (AID 743215; active = well fitted inhibition curve with a large enough effect in the signal ratio in the repeat runs, not every such curve was filed as active; the % refers to the signal ratio;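 note: cells stimulated with agonist L165041 at 300 nM final during compound exposure; series mostly up to about 62 µM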). The procedure, abridged:
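Screen format: qHTS, antagonist mode. HEK293H PPARd-bla cells received compound and 300 nM L165041 (final), 17 h, 37 C. Beta-lactamase detected via FRET substrate fluorescence, 2 h, room temperature.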

Assay [19] addresses Vitamin D3 receptor (Homo sapiens) (UniProt P11473). Nature of the assay: qHTS assay to identify small molecule antagonists of the vitamin D receptor (VDR) signaling pathway (AID 743223; active = well fitted inhibition curve with a large enough effect in the signal ratio in the repeat runs, not every such curve was filed as active; the % refers to the signal ratio). The procedure, abridged:
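Agonist 1alpha,25-dihydroxyvitamin D3 (3 nM in well) was added with each compound to VDR-bla cells preincubated 4 h. Cells stood 16 h at 37C, then FRET substrate 2 h at room temperature; fluorescence intensity recorded.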

Assay [20] is described as follows: qHTS assay to identify small molecule agonists of the endoplasmic reticulum stress response signaling pathway - cell viability counter screen (AID 1159517; calls by dose curve). The procedure, abridged: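 Cpd-treated ESRE-bla HeLa (5 hr, 37 C) → LiveBLAzer 2 hr RT → CellTiter-Glo 30 min RT → luminescence.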

Inconclusive results are not listed. Active and inactive are the calls of the source. Unless noted, calls come from the whole dose curve; as a rule, active = well fitted curve in the direction sought with a large enough effect in the repeat runs; inconclusive = weak or mixed curves; inactive = no such curve, though single readings can be large; an effect the other way counts as inactive or inconclusive.

Chain of Retinoic acid receptor RXR-alpha (Homo sapiens) (P19793 whole entry, looked up): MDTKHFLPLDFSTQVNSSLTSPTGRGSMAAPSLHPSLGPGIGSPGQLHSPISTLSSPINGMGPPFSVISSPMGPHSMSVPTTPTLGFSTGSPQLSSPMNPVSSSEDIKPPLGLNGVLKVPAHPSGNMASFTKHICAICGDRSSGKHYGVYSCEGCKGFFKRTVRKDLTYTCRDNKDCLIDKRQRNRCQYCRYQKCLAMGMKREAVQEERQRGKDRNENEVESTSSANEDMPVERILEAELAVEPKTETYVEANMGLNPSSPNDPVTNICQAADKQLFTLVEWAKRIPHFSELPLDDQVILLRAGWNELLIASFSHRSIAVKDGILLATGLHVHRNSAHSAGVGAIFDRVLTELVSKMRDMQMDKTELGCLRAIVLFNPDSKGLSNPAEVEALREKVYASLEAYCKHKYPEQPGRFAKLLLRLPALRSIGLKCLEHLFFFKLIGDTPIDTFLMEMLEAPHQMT

For the molecule `O=C(c1ccccc1)c1ccc2n1CCC2C(=O)O` (stereo not drawn), the Potency result in assay [1], in [2], in [3], in [4], in [5] and in assay [6] was “inactive” in each case. For the same molecule, the Potency result in assay [7], in assay [8], in [9], in [10], in assay [11] and in [12] was “inactive” throughout.
For `CN(C(=O)CCCOc1ccc2[nH]c(=O)ccc2c1)C1CCCCC1`, the Potency result in assay [1], in assay [2], in assay [3], in assay [5], in [6] and in assay [7] was “inactive” in each case. In addition, the Potency result in [8], in assay [9], in assay [10], in assay [11] and in [16] was “inactive” throughout. The molecule was called inactive in [13], in [14] and in assay [15].
`O=C(O)c1cccc(N(Cc2cccnc2)c2ccc(OC(F)F)c(OC(F)F)c2)c1`: the Potency entry in assay [1], in assay [2], in assay [3], in assay [4], in [5] and in assay [6] was “inactive” throughout. For the same molecule, the Potency result in assay [7], in assay [8], in assay [9], in assay [11] and in assay [12] was “inactive” in each case. Further, the Potency in assay [10] was 30.6 µM (active).
Consider `OCCC1CCCCN1` (stereo not drawn), for which the Potency result in assay [1], in assay [2], in [3], in assay [19], in assay [5] and in [7] was “inactive” in each case. Further, the Potency entry in assay [8], in assay [9], in assay [10], in [11] and in [12] was “inactive” in each case. For the same molecule, the outcome in assay [17], in assay [18], in [13] and in assay [14] was inactive.
`CC(C)(C)c1ccc(OCC2CO2)cc1` (stereo not drawn): the Potency entry in assay [1], in [2], in [3], in assay [19], in [5] and in assay [6] was “inactive” in each case. Further, the Potency entry in assay [7], in assay [8], in [9], in [10], in assay [11] and in assay [16] was “inactive” throughout. The outcome in [17] and in assay [15] was inactive.
In the case of `CC[C@H](C)[C@@H](C(=O)O)n1sc2ccccc2c1=O`, the Potency entry in assay [1], in [2], in assay [19], in assay [5], in assay [7] and in assay [8] was “inactive” in each case. In addition, the Potency result in [9], in assay [10], in [11] and in assay [12] was “inactive” each time. The result in assay [17], in assay [13], in [14] and in assay [15] was inactive.
On to `CC(C)(C)C1CCCCC1O` (stereo not drawn), for which the Potency result in assay [1], in [2], in [3], in [4], in assay [5] and in assay [6] was “inactive” in each case. The Potency result in [7], in assay [8], in assay [9], in assay [10], in assay [11] and in assay [16] was “inactive” in each case. Further, the outcome in assay [17], in [18], in assay [14] and in assay [15] was inactive.
With `CN(c1nccc(=O)[nH]1)C1CCN(c2nc3ccccc3n2Cc2ccc(F)cc2)CC1`, the Potency entry in assay [3], in assay [4], in assay [5], in [6], in assay [7] and in assay [8] was “inactive” throughout. In addition, the Potency entry in assay [9], in assay [10] and in assay [12] was “inactive” in each case. Moreover, the call in [15] was inactive.
`S=C(S)NCCNC(=S)S`: the Potency entry in assay [1], in [2], in assay [4], in assay [5], in [7] and in [8] was “inactive” throughout. The Potency result in [9], in assay [10] and in assay [16] was “inactive” in each case. For the same molecule, the molecule was called inactive in assay [15] and in assay [20].
For the molecule `CCOC(=O)CC(=O)c1cc(F)c(Cl)nc1Cl`, the Potency entry in [1], in assay [2], in assay [3], in assay [4], in [5] and in [7] was “inactive” throughout. Besides, the Potency entry in assay [8], in assay [9], in assay [10] and in [16] was “inactive” each time. The result in [17], in assay [18], in assay [13], in assay [14] and in assay [20] was inactive.
